From ChEMBL document CHEMBL1961873, “Compounds: GSK PKIS; Assays: Nanosyn kinase panel” (2012)
Where “and” joins values, the source holds several entries; their conditions need not be identical. Equal entries are not always repeated.

Tests used:
[1] = molecular target: T1, Serine/threonine-protein kinase D2 (Homo sapiens) (UniProt Q9BZL6); details: at 1 µM;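 also: mean value of PRKD2 inhibition, from the GSK PKIS screening panel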
T1 sequence (whole entry): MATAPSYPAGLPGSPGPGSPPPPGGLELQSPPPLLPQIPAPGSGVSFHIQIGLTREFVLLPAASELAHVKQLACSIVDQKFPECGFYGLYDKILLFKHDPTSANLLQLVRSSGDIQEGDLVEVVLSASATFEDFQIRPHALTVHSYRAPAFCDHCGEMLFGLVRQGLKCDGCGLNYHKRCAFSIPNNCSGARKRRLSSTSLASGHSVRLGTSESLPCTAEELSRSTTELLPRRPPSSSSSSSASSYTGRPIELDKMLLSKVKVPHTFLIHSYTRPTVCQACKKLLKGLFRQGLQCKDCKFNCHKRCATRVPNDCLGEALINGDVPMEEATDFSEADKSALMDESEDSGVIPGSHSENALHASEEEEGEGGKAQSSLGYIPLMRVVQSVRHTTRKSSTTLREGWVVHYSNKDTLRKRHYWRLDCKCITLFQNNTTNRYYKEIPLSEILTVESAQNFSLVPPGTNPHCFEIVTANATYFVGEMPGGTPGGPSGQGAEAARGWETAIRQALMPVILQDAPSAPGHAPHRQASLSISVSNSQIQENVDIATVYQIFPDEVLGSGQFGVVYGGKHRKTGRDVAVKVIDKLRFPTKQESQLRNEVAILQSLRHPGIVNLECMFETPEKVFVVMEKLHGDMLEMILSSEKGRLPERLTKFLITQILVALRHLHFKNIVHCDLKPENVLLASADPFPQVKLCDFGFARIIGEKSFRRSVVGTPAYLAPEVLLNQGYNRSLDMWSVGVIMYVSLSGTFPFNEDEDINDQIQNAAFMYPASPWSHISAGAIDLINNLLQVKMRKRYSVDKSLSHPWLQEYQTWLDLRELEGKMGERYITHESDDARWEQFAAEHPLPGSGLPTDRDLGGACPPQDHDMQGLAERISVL

[2] = molecular target: T2, Serine/threonine-protein kinase D3 (Homo sapiens) (UniProt O94806); details: at 0.1 µM
T2 sequence (whole entry): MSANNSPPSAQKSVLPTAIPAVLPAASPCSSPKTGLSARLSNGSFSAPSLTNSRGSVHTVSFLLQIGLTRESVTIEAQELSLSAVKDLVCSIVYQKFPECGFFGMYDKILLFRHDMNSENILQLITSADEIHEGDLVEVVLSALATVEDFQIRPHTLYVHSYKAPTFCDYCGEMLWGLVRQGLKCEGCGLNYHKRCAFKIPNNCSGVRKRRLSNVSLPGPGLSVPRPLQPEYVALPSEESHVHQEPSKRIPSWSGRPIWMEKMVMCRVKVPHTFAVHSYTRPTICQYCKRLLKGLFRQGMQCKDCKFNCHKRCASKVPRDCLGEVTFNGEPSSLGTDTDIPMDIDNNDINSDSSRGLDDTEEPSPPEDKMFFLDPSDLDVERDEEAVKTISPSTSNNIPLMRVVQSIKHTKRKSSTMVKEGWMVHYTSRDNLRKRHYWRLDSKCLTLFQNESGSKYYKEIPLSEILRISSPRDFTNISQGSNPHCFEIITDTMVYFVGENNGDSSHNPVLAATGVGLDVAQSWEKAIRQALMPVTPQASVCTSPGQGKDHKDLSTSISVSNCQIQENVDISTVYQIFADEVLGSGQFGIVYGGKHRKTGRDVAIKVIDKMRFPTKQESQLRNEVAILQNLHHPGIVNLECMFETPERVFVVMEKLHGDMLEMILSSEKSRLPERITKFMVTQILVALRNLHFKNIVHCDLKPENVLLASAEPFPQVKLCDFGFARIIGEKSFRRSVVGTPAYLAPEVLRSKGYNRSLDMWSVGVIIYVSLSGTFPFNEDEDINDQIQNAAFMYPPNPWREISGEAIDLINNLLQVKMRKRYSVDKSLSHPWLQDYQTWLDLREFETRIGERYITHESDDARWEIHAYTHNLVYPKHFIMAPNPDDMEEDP

[3] = molecular target: T2, Serine/threonine-protein kinase D3 (Homo sapiens); details: at 1 µM
[4] = molecular target: T3, cGMP-dependent protein kinase 1 (Homo sapiens) (UniProt Q13976); details: at 0.1 µM
T3 sequence (whole entry): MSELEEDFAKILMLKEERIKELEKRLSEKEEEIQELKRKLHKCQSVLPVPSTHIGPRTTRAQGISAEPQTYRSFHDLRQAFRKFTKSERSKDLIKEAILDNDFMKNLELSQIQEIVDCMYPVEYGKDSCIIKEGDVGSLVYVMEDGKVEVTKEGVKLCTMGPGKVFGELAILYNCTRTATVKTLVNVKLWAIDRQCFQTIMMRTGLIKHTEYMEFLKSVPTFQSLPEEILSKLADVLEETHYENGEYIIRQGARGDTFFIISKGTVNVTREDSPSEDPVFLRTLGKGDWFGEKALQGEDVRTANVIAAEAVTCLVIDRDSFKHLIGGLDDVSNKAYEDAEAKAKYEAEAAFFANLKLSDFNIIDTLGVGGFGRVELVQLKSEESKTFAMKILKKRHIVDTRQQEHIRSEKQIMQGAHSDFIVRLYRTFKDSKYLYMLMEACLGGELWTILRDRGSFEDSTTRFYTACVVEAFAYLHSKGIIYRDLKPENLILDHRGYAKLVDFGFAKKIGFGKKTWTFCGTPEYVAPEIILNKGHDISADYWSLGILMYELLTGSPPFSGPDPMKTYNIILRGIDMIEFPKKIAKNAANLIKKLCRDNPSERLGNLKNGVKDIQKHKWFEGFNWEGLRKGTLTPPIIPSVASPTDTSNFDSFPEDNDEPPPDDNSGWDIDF

[5] = molecular target: T3, cGMP-dependent protein kinase 1 (Homo sapiens); details: at 1 µM
[6] = molecular target: T4, cGMP-dependent protein kinase 2 (Homo sapiens) (UniProt Q13237); details: at 0.1 µM
T4 sequence (whole entry): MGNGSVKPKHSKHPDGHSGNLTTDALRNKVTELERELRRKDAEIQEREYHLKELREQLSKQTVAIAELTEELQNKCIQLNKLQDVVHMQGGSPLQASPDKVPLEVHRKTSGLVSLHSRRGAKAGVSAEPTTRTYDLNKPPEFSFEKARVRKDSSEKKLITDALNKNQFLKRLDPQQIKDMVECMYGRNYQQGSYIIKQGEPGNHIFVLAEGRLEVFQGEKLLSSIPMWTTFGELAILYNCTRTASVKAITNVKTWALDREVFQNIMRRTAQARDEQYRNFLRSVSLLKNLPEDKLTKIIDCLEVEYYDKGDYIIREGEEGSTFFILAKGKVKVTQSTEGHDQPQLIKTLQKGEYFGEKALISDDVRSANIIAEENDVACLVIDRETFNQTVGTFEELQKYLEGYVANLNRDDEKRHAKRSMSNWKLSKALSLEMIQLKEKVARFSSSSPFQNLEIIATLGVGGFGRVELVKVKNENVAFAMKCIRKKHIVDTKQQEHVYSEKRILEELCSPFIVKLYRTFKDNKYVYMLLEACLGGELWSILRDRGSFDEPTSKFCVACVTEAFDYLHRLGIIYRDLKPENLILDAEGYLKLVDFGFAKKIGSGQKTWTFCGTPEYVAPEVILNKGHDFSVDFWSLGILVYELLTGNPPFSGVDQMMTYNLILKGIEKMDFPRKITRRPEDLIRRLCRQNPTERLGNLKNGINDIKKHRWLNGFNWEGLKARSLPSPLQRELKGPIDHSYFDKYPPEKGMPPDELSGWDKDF

[7] = molecular target: T4, cGMP-dependent protein kinase 2 (Homo sapiens); details: at 1 µM
[8] = molecular target: T5, cAMP-dependent protein kinase catalytic subunit PRKX (Homo sapiens) (UniProt P51817); details: at 0.1 µM
T5 sequence (whole entry): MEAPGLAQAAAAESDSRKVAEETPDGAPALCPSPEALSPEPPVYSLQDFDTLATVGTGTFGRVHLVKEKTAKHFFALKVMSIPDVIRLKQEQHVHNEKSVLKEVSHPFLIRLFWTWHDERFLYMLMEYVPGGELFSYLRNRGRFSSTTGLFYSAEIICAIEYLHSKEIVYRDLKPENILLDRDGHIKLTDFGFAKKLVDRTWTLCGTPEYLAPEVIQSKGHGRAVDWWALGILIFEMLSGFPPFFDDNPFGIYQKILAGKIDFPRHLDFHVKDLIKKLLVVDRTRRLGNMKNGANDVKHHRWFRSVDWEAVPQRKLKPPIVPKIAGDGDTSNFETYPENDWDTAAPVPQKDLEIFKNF

[9] = molecular target: T5, cAMP-dependent protein kinase catalytic subunit PRKX (Homo sapiens); details: at 1 µM
[10] = molecular target: Rho-associated protein kinase 1 (Homo sapiens) (UniProt Q13464); details: at 0.1 µM
[11] = molecular target: Rho-associated protein kinase 1 (Homo sapiens) (UniProt Q13464); details: at 1 µM
[12] = molecular target: Rho-associated protein kinase 2 (Homo sapiens) (UniProt O75116); details: at 0.1 µM
[13] = molecular target: Rho-associated protein kinase 2 (Homo sapiens) (UniProt O75116); details: at 1 µM
[14] = molecular target: Ribosomal protein S6 kinase alpha-1 (Homo sapiens) (UniProt Q15418); details: at 0.1 µM
[15] = molecular target: Ribosomal protein S6 kinase alpha-1 (Homo sapiens) (UniProt Q15418); details: at 1 µM
[16] = molecular target: Ribosomal protein S6 kinase alpha-3 (Homo sapiens) (UniProt P51812); details: at 0.1 µM
[17] = molecular target: Ribosomal protein S6 kinase alpha-3 (Homo sapiens) (UniProt P51812); details: at 1 µM
[18] = molecular target: Ribosomal protein S6 kinase alpha-2 (Homo sapiens) (UniProt Q15349); details: at 0.1 µM
[19] = molecular target: Ribosomal protein S6 kinase alpha-2 (Homo sapiens) (UniProt Q15349); details: at 1 µM
[20] = molecular target: Ribosomal protein S6 kinase alpha-6 (Homo sapiens) (UniProt Q9UK32); details: at 0.1 µM;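 also: reported value is the mean inhibition of RSK4, from the GSK PKIS kinase inhibitor screen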
Chain of Ribosomal protein S6 kinase alpha-6 (Homo sapiens) (Q9UK32 whole entry): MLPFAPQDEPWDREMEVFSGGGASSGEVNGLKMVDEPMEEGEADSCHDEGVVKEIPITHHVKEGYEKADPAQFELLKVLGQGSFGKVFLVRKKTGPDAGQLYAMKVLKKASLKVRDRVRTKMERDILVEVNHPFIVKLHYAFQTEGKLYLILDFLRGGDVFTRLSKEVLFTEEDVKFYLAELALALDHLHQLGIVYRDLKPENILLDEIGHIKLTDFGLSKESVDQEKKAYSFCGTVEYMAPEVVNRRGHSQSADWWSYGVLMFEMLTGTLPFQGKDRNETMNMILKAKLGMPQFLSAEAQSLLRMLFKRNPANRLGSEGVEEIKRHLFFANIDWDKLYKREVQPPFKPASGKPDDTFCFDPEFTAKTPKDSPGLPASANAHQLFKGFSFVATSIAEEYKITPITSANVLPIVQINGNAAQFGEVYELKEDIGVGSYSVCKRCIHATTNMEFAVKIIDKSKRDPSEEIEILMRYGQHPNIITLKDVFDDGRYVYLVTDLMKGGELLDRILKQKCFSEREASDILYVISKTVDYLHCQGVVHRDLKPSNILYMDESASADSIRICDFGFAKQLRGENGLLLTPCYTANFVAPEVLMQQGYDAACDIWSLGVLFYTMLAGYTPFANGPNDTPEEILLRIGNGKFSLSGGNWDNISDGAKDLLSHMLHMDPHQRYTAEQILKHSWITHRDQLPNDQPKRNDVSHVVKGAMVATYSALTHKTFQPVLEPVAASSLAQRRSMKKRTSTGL

Chain of Rho-associated protein kinase 2 (Homo sapiens) (O75116 whole entry, looked up): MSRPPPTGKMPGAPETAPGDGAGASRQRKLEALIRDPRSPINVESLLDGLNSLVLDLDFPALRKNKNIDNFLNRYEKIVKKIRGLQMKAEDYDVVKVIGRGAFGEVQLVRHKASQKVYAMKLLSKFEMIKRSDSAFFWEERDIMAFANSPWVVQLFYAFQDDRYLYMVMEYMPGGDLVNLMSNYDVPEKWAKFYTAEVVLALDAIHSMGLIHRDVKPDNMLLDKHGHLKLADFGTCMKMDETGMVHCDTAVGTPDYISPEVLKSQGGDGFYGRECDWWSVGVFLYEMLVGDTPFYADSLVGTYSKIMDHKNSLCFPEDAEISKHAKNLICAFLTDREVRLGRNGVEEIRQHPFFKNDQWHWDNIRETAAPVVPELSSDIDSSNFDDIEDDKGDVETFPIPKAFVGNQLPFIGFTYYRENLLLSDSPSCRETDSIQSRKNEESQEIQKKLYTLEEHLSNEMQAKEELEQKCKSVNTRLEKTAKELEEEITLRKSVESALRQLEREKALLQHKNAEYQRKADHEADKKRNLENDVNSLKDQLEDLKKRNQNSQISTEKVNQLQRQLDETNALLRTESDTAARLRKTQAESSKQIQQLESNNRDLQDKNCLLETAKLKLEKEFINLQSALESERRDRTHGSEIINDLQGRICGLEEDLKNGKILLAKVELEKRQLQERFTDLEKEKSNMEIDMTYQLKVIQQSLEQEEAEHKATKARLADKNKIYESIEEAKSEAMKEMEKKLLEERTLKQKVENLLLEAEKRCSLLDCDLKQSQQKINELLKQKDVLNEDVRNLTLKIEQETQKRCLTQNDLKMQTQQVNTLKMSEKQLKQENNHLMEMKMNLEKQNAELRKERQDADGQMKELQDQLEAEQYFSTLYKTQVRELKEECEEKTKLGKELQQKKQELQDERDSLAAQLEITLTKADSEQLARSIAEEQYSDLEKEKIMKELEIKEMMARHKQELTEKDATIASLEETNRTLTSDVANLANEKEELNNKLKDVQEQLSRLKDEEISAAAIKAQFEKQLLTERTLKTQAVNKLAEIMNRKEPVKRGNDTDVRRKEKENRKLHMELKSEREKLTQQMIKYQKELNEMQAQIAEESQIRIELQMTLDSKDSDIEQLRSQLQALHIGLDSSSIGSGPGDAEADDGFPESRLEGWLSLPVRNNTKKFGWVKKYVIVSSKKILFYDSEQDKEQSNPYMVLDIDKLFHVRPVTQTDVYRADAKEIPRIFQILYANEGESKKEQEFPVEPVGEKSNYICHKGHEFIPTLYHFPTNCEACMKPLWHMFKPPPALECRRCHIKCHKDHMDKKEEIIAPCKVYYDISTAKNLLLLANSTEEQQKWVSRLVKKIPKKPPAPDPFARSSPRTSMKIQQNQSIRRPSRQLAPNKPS
Chain of Ribosomal protein S6 kinase alpha-2 (Homo sapiens) (Q15349 whole entry): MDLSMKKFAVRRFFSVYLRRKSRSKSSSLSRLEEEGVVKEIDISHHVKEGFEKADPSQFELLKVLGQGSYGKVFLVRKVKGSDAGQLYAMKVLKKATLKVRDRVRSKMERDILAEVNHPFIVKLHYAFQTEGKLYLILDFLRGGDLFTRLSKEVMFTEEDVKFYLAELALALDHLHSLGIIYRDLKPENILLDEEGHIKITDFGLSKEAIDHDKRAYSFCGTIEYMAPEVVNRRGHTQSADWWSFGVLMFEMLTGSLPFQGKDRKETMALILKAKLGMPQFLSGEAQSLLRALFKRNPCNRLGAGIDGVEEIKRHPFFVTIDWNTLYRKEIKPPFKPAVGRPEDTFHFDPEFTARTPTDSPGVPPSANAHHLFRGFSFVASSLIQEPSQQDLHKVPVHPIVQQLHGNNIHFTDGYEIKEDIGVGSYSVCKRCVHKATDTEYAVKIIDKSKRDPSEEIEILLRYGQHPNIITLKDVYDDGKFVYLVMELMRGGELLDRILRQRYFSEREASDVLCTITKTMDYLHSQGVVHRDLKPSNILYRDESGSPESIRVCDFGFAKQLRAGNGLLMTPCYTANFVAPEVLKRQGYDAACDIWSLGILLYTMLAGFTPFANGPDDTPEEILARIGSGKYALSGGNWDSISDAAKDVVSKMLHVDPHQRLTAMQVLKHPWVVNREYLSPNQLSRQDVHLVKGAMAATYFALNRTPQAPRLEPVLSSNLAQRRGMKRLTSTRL
Chain of Ribosomal protein S6 kinase alpha-1 (Homo sapiens) (Q15418 whole entry): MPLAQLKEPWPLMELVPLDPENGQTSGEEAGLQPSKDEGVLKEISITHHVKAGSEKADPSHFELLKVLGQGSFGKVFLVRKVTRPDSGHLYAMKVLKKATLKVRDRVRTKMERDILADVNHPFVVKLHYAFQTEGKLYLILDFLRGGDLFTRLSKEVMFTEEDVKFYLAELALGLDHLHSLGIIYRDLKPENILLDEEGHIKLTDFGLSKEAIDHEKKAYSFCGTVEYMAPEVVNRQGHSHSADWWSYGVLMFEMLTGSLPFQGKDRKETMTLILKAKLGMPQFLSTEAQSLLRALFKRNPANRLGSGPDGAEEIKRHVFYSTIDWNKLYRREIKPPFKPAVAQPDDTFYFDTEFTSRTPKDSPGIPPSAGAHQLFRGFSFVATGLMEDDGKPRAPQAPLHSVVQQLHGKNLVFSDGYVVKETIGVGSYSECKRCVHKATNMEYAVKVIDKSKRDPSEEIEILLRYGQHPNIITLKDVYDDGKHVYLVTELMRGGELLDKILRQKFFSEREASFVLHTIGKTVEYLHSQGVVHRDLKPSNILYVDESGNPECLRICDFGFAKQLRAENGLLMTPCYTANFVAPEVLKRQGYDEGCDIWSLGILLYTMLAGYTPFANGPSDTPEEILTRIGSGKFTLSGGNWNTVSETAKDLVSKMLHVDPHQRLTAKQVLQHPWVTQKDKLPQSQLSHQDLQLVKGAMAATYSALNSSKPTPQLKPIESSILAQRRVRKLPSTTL
Chain of Ribosomal protein S6 kinase alpha-3 (Homo sapiens) (P51812 whole entry): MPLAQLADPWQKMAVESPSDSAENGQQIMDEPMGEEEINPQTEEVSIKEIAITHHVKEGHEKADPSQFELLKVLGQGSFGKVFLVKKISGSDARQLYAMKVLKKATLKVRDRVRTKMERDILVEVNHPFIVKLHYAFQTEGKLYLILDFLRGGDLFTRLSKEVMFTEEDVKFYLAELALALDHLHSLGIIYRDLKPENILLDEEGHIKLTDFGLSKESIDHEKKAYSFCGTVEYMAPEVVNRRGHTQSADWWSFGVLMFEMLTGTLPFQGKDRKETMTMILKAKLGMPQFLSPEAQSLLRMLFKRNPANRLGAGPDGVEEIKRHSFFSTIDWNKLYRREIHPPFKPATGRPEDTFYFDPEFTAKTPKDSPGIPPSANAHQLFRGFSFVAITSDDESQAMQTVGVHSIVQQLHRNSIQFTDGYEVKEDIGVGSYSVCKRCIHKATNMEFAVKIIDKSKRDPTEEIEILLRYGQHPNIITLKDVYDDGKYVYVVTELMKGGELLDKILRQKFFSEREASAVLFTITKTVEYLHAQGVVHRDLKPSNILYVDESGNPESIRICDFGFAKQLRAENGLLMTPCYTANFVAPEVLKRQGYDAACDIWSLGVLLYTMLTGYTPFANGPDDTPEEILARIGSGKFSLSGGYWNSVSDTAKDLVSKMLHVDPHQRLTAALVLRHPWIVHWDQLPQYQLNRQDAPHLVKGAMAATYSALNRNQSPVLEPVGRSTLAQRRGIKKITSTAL

Row | SMILES | inhibition [1] | inhibition [2] | inhibition [3] | inhibition [4] | inhibition [5] | inhibition [6] | inhibition [7] | inhibition [8] | inhibition [9] | inhibition [10] | inhibition [11] | inhibition [12] | inhibition [13] | inhibition [14] | inhibition [15] | inhibition [16] | inhibition [17] | inhibition [18] | inhibition [19] | inhibition [20]
1 | Cc1cc(O)cc(C)c1/C=C/c1cncc(C(=O)OC(C)(C)C)c1 | 1.78% | 2.12% | 2.64% | 3.26% | 3.58% | 1.21% | 2.65% | 3.57% | 6.36% | 2.92% | 2.78% | 4.67% | 3.55% | 0.74% | 1.77% | 1.52% | 1.88% | 1.57% | 1.41% | 0.33%
2 | CS(=O)(=O)Nc1ccc(-c2ccc3c(NC(=O)C4CC4)n[nH]c3c2)cc1 | 5.01% | 3.46% | 6.13% | 2.24% | 3.26% | 1.29% | 2.97% | 1.03% | -0.97% | 0.87% | 1.98% | 0.25% | -0.32% | 1.25% | 1.36% | 0.62% | 0.96% | 0.73% | 3.79% | 1.37%
3 | Nc1nccc(-c2c(-c3ccc(F)cc3)ncn2C2CCNCC2)n1 | 29.1% and 38.3% | -2.12% and 2.32% | 17.6% and 25.6% | -1.2% and -1.11% | -1.21% and 1.73% | -2.2% and 1.13% | 3.3% and 1.57% | -1.45% and 1.45% | -1.91% and 2.45% | -0.99% and 1.19% | 0.03% and 1.75% | -3.31% and 1.51% | -3.28% and 1.52% | -1.25% and 0.52% | 1.83% and 2.8% | -1.12% and 0.34% | 0.29% and 1.05% | -1.68% and 0.37% | 0.91% and 1.92% | -2.38% and 0.34%
4 | O=C1Nc2ccccc2/C1=C1\CCc2cc(O)ccc21 | 15.4% | 6.3% | 11.8% | 3.61% | 8.21% | 4.25% | 16.7% | 2.86% | 3.03% | 1.2% | 2.49% | 2.95% | 3.95% | 5.76% | 28.4% | 4.82% | 27% | 9.8% | 42.1% | 7.24%
5 | COC(=O)Nc1nc2ccc(Oc3ccc(NC(=O)Nc4cc(C(F)(F)F)ccc4F)cc3)cc2s1 | 1.09% | 0.52% | 0.53% | 1.65% | 2.05% | 1.07% | 1.92% | 0.15% | -0.17% | 0.74% | 1.94% | 0.66% | 1.17% | 1.59% | 2.46% | 0.8% | 2.83% | 3.19% | 13.1% | 0.36%
6 | CC1=C(C(=O)Nc2ccc3[nH]nc(C)c3c2)C(c2ccc(C(F)(F)F)cc2)CC(=O)N1 (stereo not given) | 4.33% | 3.46% | 9.27% | 3.93% | 18.2% | 5.55% | 40.2% | 7.3% | 47% | 67.8% | 89.8% | 70.3% | 83.8% | 2.72% | 11.3% | 1.64% | 17.2% | 1.77% | 9.89% | 3.48%
7 | CS(=O)(=O)CCNCc1ccoc1-c1ccc2ncnc(Nc3ccc(OCc4ccccc4)cc3)c2c1 | 1.7% | 0.9% | 1.39% | -0.04% | 0.54% | -0.54% | -1.25% | 0.33% | -0.34% | -1.21% | -0.69% | -1.1% | 0.07% | 0.19% | -0.1% | -0.27% | -0.04% | 1.27% | 1.14% | -0.31%
